{"source": "the supplement of paper PMC6992640", "note": "± gives the standard deviation of the averaged measurements.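 Also: PDX cells carrying CMV promoter-driven luciferase, viability read as total photon flux per second by IVIS imaging following D-luciferin, vehicle control 0.1% DMSO.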", "data": [{"tested_on": "HCI11 (cells of an ER-positive luminal breast cancer xenograft)", "experiment": "cell viability (% of vehicle); higher = less cytotoxic", "conditions": "10 µM; 72 h", "values": [{"smiles": "Nc1nc(=O)c2c([nH]1)NCC(CNc1ccc(C(=O)NC(CCC(=O)[O-])C(=O)[O-])cc1)N2C=O.O.O.O.O.O.[Ca+2]", "note": "(stereo not given) [Leucovorin Calcium]", "cell viability": 83.9}, {"smiles": "Nc1nc(Cl)nc2c1ncn2C1OC(CO)C(O)C1F", "note": "(stereo not given) [Clofarabine]", "cell viability": 126}, {"smiles": "Cc1cc(C2CCCCC2)n(O)c(=O)c1", "note": "[Ciclopirox]", "cell viability": 51.7}, {"smiles": "NC(=O)C(CCC(F)(F)F)N(Cc1ccc(-c2ncon2)cc1F)S(=O)(=O)c1ccc(Cl)cc1", "note": "(stereo not given)", "cell viability": 75.5}, {"smiles": "CC(=O)O[C@@]12CO[C@@H]1C[C@H](O)[C@@]1(C)C(=O)[C@H](O)C3=C(C)[C@@H](OC(=O)[C@H](O)[C@@H](NC(=O)OC(C)(C)C)c4ccccc4)C[C@@](O)([C@@H](OC(=O)c4ccccc4)[C@H]21)C3(C)C", "note": "[Docetaxel]", "cell viability": 124}, {"smiles": "O=C(Oc1ccccc1C(=O)O)c1ccccc1O", "note": "[Sasapyrine]", "cell viability": 104}, {"smiles": "CCCNS(=O)(=O)Nc1ncnc(OCCOc2ncc(Br)cn2)c1-c1ccc(Br)cc1", "note": "[Macitentan]", "cell viability": 91.4}, {"smiles": "CCCCCCCCCC(=O)NC(Cc1c[nH]c2ccccc12)C(=O)NC(CC(N)=O)C(=O)NC(CC(=O)O)C(=O)NC1C(=O)NCC(=O)NC(CCCN)C(=O)NC(CC(=O)O)C(=O)NC(C)C(=O)NC(CC(=O)O)C(=O)NCC(=O)NC(CO)C(=O)NC(C(C)CC(=O)O)C(=O)NC(CC(=O)c2ccccc2N)C(=O)OC1C", "note": "(stereo not given) [Daptomycin]", "cell viability": 113}, {"smiles": "COc1nc(C)nc(Cl)c1NC1=NCCN1", "note": "[Moxonidine]", "cell viability": 115}, {"smiles": "NCCCCC(NC(CCc1ccccc1)C(=O)O)C(=O)N1CCCC1C(=O)O.O.O", "note": "(stereo not given) [Lisinopril dihydrate]", "cell viability": 113}, {"smiles": "Cc1cc(C2CCCCC2)n(O)c(=O)c1.NCCO", "note": "[Ciclopirox ethanolamine]", "cell viability": 69.4}]}, {"tested_on": "HCI13 (cells of an ER-positive luminal breast cancer xenograft)", "experiment": "cell viability (% of vehicle); higher = less cytotoxic", "conditions": "10 µM; 72 h", "values": [{"smiles": "CC1COc2c(N3CCN(C)CC3)c(F)cc3c(=O)c(C(=O)O)cn1c23", "note": "(stereo not given) [Ofloxacin]", "cell viability": "186 ± 11"}, {"smiles": "Cc1cc(Nc2cc(N3CCN(C)CC3)nc(Sc3ccc(NC(=O)C4CC4)cc3)n2)n[nH]1", "note": "[VX-680 (MK-0457,Tozasertib)]", "cell viability": "81.5 ± 1.7"}, {"smiles": "O=C([O-])P(=O)([O-])[O-].[Na+].[Na+].[Na+]", "note": "[Foscarnet Sodium]", "cell viability": "95.1 ± 6.7"}, {"smiles": "Cc1onc(-c2ccccc2Cl)c1C(=O)NC1C(=O)N2C1SC(C)(C)C2C(=O)[O-].O.[Na+]", "note": "(stereo not given) [Cloxacillin Sodium]", "cell viability": "191 ± 2.4"}, {"smiles": "CNCc1ccc(-c2[nH]c3cc(F)cc4c3c2CCNC4=O)cc1.O=P(O)(O)O", "cell viability": "145 ± 9.1"}, {"smiles": "CN1CCC(OC(c2ccccc2)c2ccccc2)CC1.Cl", "note": "[Diphenylpyraline HCl]", "cell viability": "97.2 ± 13"}, {"smiles": "COc1cc(OC)c(C(=O)CCCN2CCCC2)c(OC)c1.Cl", "note": "[Buflomedil HCl]", "cell viability": "86.6 ± 2.6"}, {"smiles": "CC(C)(O)c1ccccc1CCC(SCC1(CC(=O)[O-])CC1)c1cccc(C=Cc2ccc3ccc(Cl)cc3n2)c1.[Na+]", "note": "(stereo not given) [Montelukast Sodium]", "cell viability": "45.5 ± 6.3"}, {"smiles": "CC(=O)Oc1ccccc1C(=O)O", "note": "[Aspirin (Acetylsalicylic acid)]", "cell viability": "148 ± 30"}, {"smiles": "CCN(CCCc1ccccc1)CCCc1ccccc1.O=C(O)CC(O)(CC(=O)O)C(=O)O", "note": "[Alverine Citrate]", "cell viability": "190 ± 4.8"}, {"smiles": "CC#CCn1c(N2CCCC(N)C2)nc2c1c(=O)n(Cc1nc(C)c3ccccc3n1)c(=O)n2C", "note": "(stereo not given) [Linagliptin (BI-1356)]", "cell viability": "105 ± 6.1"}, {"smiles": "Cc1cc2c(s1)=Nc1ccccc1NC=2N1CCN(C)CC1", "note": "[Olanzapine]", "cell viability": "88.6 ± 14"}, {"smiles": "CC1(O)CC(c2nc(-c3ccc4ccc(-c5ccccc5)nc4c3)c3c(N)nccn23)C1", "note": "(stereo not given) [Linsitinib]", "cell viability": "38.6 ± 4"}, {"smiles": "Cc1cn(C2CC(O)C(CO)O2)c(=O)[nH]c1=O", "note": "(stereo not given) [Telbivudine]", "cell viability": "164 ± 67"}, {"smiles": "Nc1ncnc2c1ncn2C1OC(CO)C(O)C1O", "note": "(stereo not given) [Adenosine]", "cell viability": "66.2 ± 4.5"}, {"smiles": "CC(=O)[C@@]1(O)CC[C@H]2[C@@H]3CCC4=CC(=O)CCC4=C3[C@@H](c3ccc(N(C)C)cc3)C[C@@]21C", "note": "[Ulipristal]", "cell viability": "113 ± 3.3"}, {"smiles": "Cc1c(OCC(F)(F)F)ccnc1CS(=O)c1nc2ccccc2[nH]1", "note": "(stereo not given) [Dexlansoprazole]", "cell viability": "188 ± 57"}, {"smiles": "c1cc(CN2CCCNCCNCCCNCC2)ccc1CN1CCCNCCNCCCNCC1", "note": "[Plerixafor (AMD3100)]", "cell viability": "85.1 ± 4.1"}, {"smiles": "COS(=O)(=O)[O-].C[N+]1(C)CCC(=C(c2ccccc2)c2ccccc2)CC1", "note": "[Diphemanil Methylsulfate]", "cell viability": "119 ± 5.8"}, {"smiles": "CC(O)C1C(=O)N2C(C(=O)OCOC(=O)C(C)(C)C)=C(SC3CN(C4=NCCS4)C3)C(C)C12", "note": "(stereo not given) [Tebipenempivoxil]", "cell viability": "101 ± 34"}, {"smiles": "CS(=O)(=O)N1CCN(Cc2cc3nc(-c4cccc5[nH]ncc45)nc(N4CCOCC4)c3s2)CC1", "cell viability": "90.7 ± 3.3"}, {"smiles": "O=C(NC(CO)C(O)c1ccc([N+](=O)[O-])cc1)C(Cl)Cl", "note": "(stereo not given) [Chloramphenicol]", "cell viability": "81.3 ± 6.8"}, {"smiles": "Cc1ccc(Nc2nccc(N(C)c3ccc4c(C)n(C)nc4c3)n2)cc1S(N)(=O)=O.Cl", "cell viability": "110 ± 6.2"}, {"smiles": "NC(=O)N1CCC(CC(=O)N2CCC(C3c4ncc(Br)cc4CCc4cc(Cl)cc(Br)c43)CC2)CC1", "note": "(stereo not given) [Lonafarnib]", "cell viability": "43.2 ± 17"}, {"smiles": "CC(C)OC(=O)OCOP(=O)(COC(C)Cn1cnc2c(N)ncnc21)OCOC(=O)OC(C)C.O=C(O)C=CC(=O)O", "note": "(stereo not given) [Tenofovir Disoproxil Fumarate]", "cell viability": "51.9 ± 9.2"}, {"smiles": "CC1(C)SC2C(NC(=O)C(C(=O)[O-])c3ccccc3)C(=O)N2C1C(=O)[O-].[Na+].[Na+]", "note": "(stereo not given) [Carbenicillin, Disodium Salt]", "cell viability": "86.7 ± 1.1"}, {"smiles": "CC1C(=O)OC2CC34C5CC(C(C)(C)C)C36C(OC(=O)C6O)OC4(C(=O)O5)C21O", "note": "(stereo not given) [Ginkgolide A]", "cell viability": "114 ± 6"}, {"smiles": "CNS(=O)(=O)Cc1ccc2[nH]cc(CCN(C)C)c2c1", "note": "[Sumatriptan]", "cell viability": "126 ± 3.5"}, {"smiles": "Nc1nc(=O)c2c([nH]1)NCC(CNc1ccc(C(=O)NC(CCC(=O)[O-])C(=O)[O-])cc1)N2C=O.O.O.O.O.O.[Ca+2]", "note": "(stereo not given) [Leucovorin Calcium]", "cell viability": "108 ± 13"}, {"smiles": "Nc1nc(Cl)nc2c1ncn2C1OC(CO)C(O)C1F", "note": "(stereo not given) [Clofarabine]", "cell viability": "180 ± 11"}, {"smiles": "Cc1cc(C2CCCCC2)n(O)c(=O)c1", "note": "[Ciclopirox]", "cell viability": "73.9 ± 3.7"}, {"smiles": "NC(=O)C(CCC(F)(F)F)N(Cc1ccc(-c2ncon2)cc1F)S(=O)(=O)c1ccc(Cl)cc1", "note": "(stereo not given)", "cell viability": "102 ± 16"}, {"smiles": "CC(=O)O[C@@]12CO[C@@H]1C[C@H](O)[C@@]1(C)C(=O)[C@H](O)C3=C(C)[C@@H](OC(=O)[C@H](O)[C@@H](NC(=O)OC(C)(C)C)c4ccccc4)C[C@@](O)([C@@H](OC(=O)c4ccccc4)[C@H]21)C3(C)C", "note": "[Docetaxel]", "cell viability": "116 ± 22"}, {"smiles": "O=C(Oc1ccccc1C(=O)O)c1ccccc1O", "note": "[Sasapyrine]", "cell viability": "74.4 ± 6.4"}, {"smiles": "CCCNS(=O)(=O)Nc1ncnc(OCCOc2ncc(Br)cn2)c1-c1ccc(Br)cc1", "note": "[Macitentan]", "cell viability": "51.7 ± 28"}, {"smiles": "CCCCCCCCCC(=O)NC(Cc1c[nH]c2ccccc12)C(=O)NC(CC(N)=O)C(=O)NC(CC(=O)O)C(=O)NC1C(=O)NCC(=O)NC(CCCN)C(=O)NC(CC(=O)O)C(=O)NC(C)C(=O)NC(CC(=O)O)C(=O)NCC(=O)NC(CO)C(=O)NC(C(C)CC(=O)O)C(=O)NC(CC(=O)c2ccccc2N)C(=O)OC1C", "note": "(stereo not given) [Daptomycin]", "cell viability": "163 ± 89"}, {"smiles": "COc1nc(C)nc(Cl)c1NC1=NCCN1", "note": "[Moxonidine]", "cell viability": "98.9 ± 5.5"}, {"smiles": "NCCCCC(NC(CCc1ccccc1)C(=O)O)C(=O)N1CCCC1C(=O)O.O.O", "note": "(stereo not given) [Lisinopril dihydrate]", "cell viability": "113 ± 3.5"}, {"smiles": "Cc1cc(C2CCCCC2)n(O)c(=O)c1.NCCO", "note": "[Ciclopirox ethanolamine]", "cell viability": "59.3 ± 3.2"}]}]}
